# PfHsp90 set2: growth inhibition of yeast expressing Plasmodium Hsp90; S. cerevisiae expressing PfHsp90, BacTiter-Glo ATP, 48 h; yeast lacking PDR1 and PDR3 efflux regulators; inhibition, % at 9.4 µM; hit rate 0.32% among 310,000;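 active = every replicate shows inhibition above about 80%, whatever the replicate mean, limit read from the data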
# tim10-1 inh: growth inhibitors of tim10-1 mutant yeast | S. cerevisiae tim10-1 ts strain growth, BacTiter-Glo, 24 h | inhibition, % at 20 µM | hit rate 2.2% among 330,000;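 active = inhibition of at least 40%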;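 note: mutant grown at 25 °C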
# SKKanGAS inh: SKKanGAS growth inhibition; S. pyogenes SKKanGAS, kanamycin growth, BacTiter-Glo, 6 h; inhibition, % at 7.5 µM; hit rate 1.3% among 300,000; AID 1662;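 active = mean replicate score, as percent of positive control median, at least 50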;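 note: strain carries kanamycin resistance gene driven by streptokinase promoter and grows in 40 µg/ml kanamycin; loss of luminescence reflects streptokinase promoter inhibition or plain growth inhibition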
# TIM10 inh: growth inhibitors of TIM10 yeast strain. S. cerevisiae TIM10 strain growth, BacTiter-Glo luminescence, 24 h. inhibition, % at 10 µM. hit rate 1.4% among 330,000. AID 463195;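 active = inhibition of 40% or more at the single tested concentration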;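 note: wild-type TIM10 isogenic control strain grown at permissive 25 °C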
# NALP3 yeast inh: blocks the NALP3 inflammasome reconstituted in yeast; Yeast reconstituted NLRP3/ASC/caspase-1, beta-gal luminescence, 24 h; inhibition, % at 10 µM; hit rate 0.39% among 330,000; AID 2825;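 active = inhibition of 50% or more; inactive = inhibition below 50%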
# tim23-1 inh: growth inhibitors of tim23-1 mutant yeast; S. cerevisiae tim23-1 growth, BacTiter-Glo luminescence, 24 h; inhibition, % at 20 µM; hit rate 1.3% among 330,000; AID 463212;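 active = growth inhibition of the mutant yeast at or above 50%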;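 note: temperature-sensitive mutant grown at 25 °C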
# tim10-1 confirm: confirmation of tim10-1 mutant yeast growth inhibitors | shares compounds with tim10-1 inh | S. cerevisiae tim10-1 ts strain growth, BacTiter-Glo, 24 h | inhibition, % at 20 µM | hit rate 56% among 7,400;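 active = inhibition of yeast growth at or above a set limit in either of two repeat tests at 20 µM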;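 note: tim10-1 mutant grown at permissive 25 °C to find synthetic lethal compounds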
# tim10 confirm: TIM10 yeast growth inhibition, confirmed; shares compounds with TIM10 inh; S. cerevisiae tim10 strain growth, BacTiter-Glo luminescence, 24 h; inhibition, % at 10 µM; hit rate 63% among 4,600;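 active = inhibition of yeast growth at or above a set limit in either of two replicates at 10 µM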; note: this counterscreen used the strain with wild-type TIM10
# tim23-1 confirm: confirmation of tim23-1 mutant yeast growth inhibitors | shares compounds with tim23-1 inh | S. cerevisiae tim23-1 growth, BacTiter-Glo luminescence, 24 h | inhibition, % at 20 µM | hit rate 83% among 4,400 | AID 463218;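 active = inhibition above about 39% in either of two replicate wells at 20 µM, limit read from the data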;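 note: temperature-sensitive tim23-1 mutant grown at 25 °C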
# Numbers stand for hits; i = inactive; nt = not tested or not shown. This is a sample that favours compounds with a hit; in the whole collection about 4.6% have one here.
SMILES,PfHsp90 set2,tim10-1 inh,SKKanGAS inh,TIM10 inh,NALP3 yeast inh,tim23-1 inh,tim10-1 confirm,tim23-1 confirm,others
CCCCN(C(=O)c1ccc(N2C(=O)c3ccccc3C2=O)cc1)c1c(N)n(CC(C)C)c(=O)[nH]c1=O,i,i,nt,i,i,i,nt,nt,
CCC(CO)Oc1cc(NC(=O)Cc2ccccc2)c2ncn(C(C)C)c2c1 (stereo not drawn),i,i,nt,i,i,i,nt,nt,
COc1ccc(C2Nc3ccccc3C(=O)N2NS(=O)(=O)c2ccccc2)cc1 (stereo not drawn),i,i,i,i,i,i,nt,nt,
O=C(c1ccc(F)cc1)N1CCN(c2cc(N3CCCCC3)c(F)cc2[N+](=O)[O-])CC1,i,i,i,i,i,i,nt,nt,
CCOc1ccc(-n2cc(-c3ccccc3)c3c(=S)nc[nH]c32)cc1,i,70,77,45,i,64,33,i,tim10 confirm=47
Cc1ccc(C(=O)Nc2ncc(Cc3ccccc3)s2)o1,i,53,i,49,i,57,50,54,tim10 confirm=50
COc1ccccc1OCC(=O)N(Cc1nc(-c2ccccc2)no1)C1CCCCC1,i,42,nt,i,i,52,31,51,
CC1CCCC(NS(=O)(=O)c2ccc3c(c2)OCCO3)C1C (stereo not drawn),i,57.0,i,i,i,52.1,47.8,58.9,
Oc1c(C(c2ccccn2)N2CCC(Cc3ccccc3)CC2)cc(Cl)c2cccnc12 (stereo not drawn),nt,43,75,i,i,55,i,68,
CCCNC(=O)c1cccc(S(=O)(=O)N2CC3(C)CC2CC(C)(C)C3)c1 (stereo not drawn),i,41,i,i,i,59,33,49,
O=C(Nc1ccc(S(=O)(=O)N2CCOCC2)cc1)c1cccc(Br)c1,i,i,i,i,i,i,nt,nt,
NS(=O)(=O)c1ccc(N=Nc2c(O)ccc3ccccc23)cc1,i,i,i,i,i,i,nt,nt,
CCOC(=O)C1CCCN(C(=S)NC(=O)c2cc(Br)ccc2Cl)C1 (stereo not drawn),i,40.0,nt,i,i,54.8,i,44.1,
COc1ccc(S(=O)(=O)N2CCOC2CNC(=O)C(=O)NCCN2CCOCC2)cc1 (stereo not drawn),i,i,i,i,i,i,nt,nt,
COC(=O)Cc1ccc(NC(=S)Nc2cccc(C)n2)cc1,i,i,i,i,i,i,nt,nt,
Cc1sc2ncn(CC(=O)N3CCN(c4ccc(F)cc4)CC3)c(=O)c2c1S(=O)(=O)N1CCOCC1,i,i,i,i,i,i,nt,nt,
CCCCCOC(=O)Nc1nnc(CCCCC)s1,nt,i,i,i,i,i,nt,nt,
CCOc1ccccc1NC(=O)c1nc(S(=O)(=O)Cc2cccc(C)c2)ncc1Cl,i,44,73,41,i,81,44,83,tim10 confirm=71
CC(C)n1nnnc1SCC(=O)c1ccc2c(c1)OCCO2,i,i,i,i,i,i,nt,nt,
COc1ccc(-n2ncc3c2CC(C)(C)CC3NC(=O)CCCN2CCCC2=O)cc1 (stereo not drawn),i,i,i,i,i,i,nt,nt,
N#Cc1cc(-c2ccccc2)[nH]c1-c1nccc2ccccc12,i,42,i,i,i,51,i,44,
COc1ccccc1NC(=O)Nc1nc(CC(=O)Nc2cccc(F)c2)cs1,i,i,i,i,i,i,nt,nt,
O=C(Nc1ccc(Oc2ccc(Cl)cc2)c(Cl)c1)c1cc(I)cc(I)c1O,i,54,103,i,i,59,52,60,
CN(C(=O)/C=C/c1ccc([N+](=O)[O-])s1)c1ccccc1,i,45,i,43,i,53,59,50,tim10 confirm=49
COc1cc(/C=C/c2sc3ccccc3[n+]2CCCS(=O)(=O)[O-])ccc1O,i,45,i,i,i,52,44,50,
SMILES,PfHsp90 set2,tim10-1 inh,SKKanGAS inh,TIM10 inh,NALP3 yeast inh,tim23-1 inh,tim10-1 confirm,tim23-1 confirm,others
O=C(OCc1csc(Nc2ccccc2)n1)c1ccc(Cl)cc1,i,47,55,58,i,61,i,44,tim10 confirm=41
O=[N+]([O-])c1ccc(N2CCc3ccccc3C2)nc1,i,66.3,i,i,i,62.8,64.4,i,
Cc1ccc(S(=O)(=O)N2C/C=C\CN(S(=O)(=O)c3ccccc3Br)CC2)cc1,i,i,nt,i,nt,i,nt,nt,
Cc1nc2ccc(Cl)cc2nc1C,i,i,i,i,i,i,nt,nt,
O=c1oc(-c2ccco2)nc2c1cnn2-c1ccccc1,i,48,i,i,i,64,35,67,
O=C(O)c1ccc(S(=O)(=O)c2ccc(Sc3ccc(C(=O)O)c(C(=O)O)c3)cc2)cc1,i,i,i,i,i,i,nt,nt,
Nn1c(SCc2c(F)cccc2F)nnc1-c1ccccn1,i,i,i,i,i,i,nt,nt,
Cc1ccc(CS(=O)(=O)c2ncc(Cl)c(C(=O)Nc3ccc(OC(F)F)cc3)n2)cc1,i,44,54,i,i,65,i,52,
Cc1c(OCC(=O)OC(C)(C)C)ccc2c3c(c(=O)oc12)CCC3,i,i,i,i,i,i,nt,nt,
N#C/C(=C\c1cccnc1)C(=O)Nc1cccc(Cl)c1,i,48,i,50,i,85,34,78,tim10 confirm=i
Oc1c(Br)cc(Br)cc1C=Nc1cccnc1,101,57,i,67,i,79,42,90,tim10 confirm=48
O=C(CCS(=O)(=O)c1cccc2nonc12)Nc1ccc(Br)cc1,i,i,i,i,i,i,nt,nt,
Cc1nnc(C)n1/N=C/c1cc(Br)cc(Br)c1O,100.6,56.2,i,62.8,i,62.5,32.4,85.2,tim10 confirm=i
CC(=O)Oc1ccc(-c2cccc(C(=O)OCC(=O)N(C)c3ccccc3)c2)cc1,i,46.3,i,i,i,50.1,34.5,i,
N#C/C(=C\c1cccnc1)C(=O)Nc1ccc(Cl)cc1,i,61,i,61,i,76,i,66,tim10 confirm=38
COC(=O)[C@@H](NC(=O)O[C@@H]1C(=O)c2cc(Br)ccc2O[C@H]1c1cccc(OC)c1)C(C)C,nt,i,i,i,i,i,nt,nt,
CCCN(CC1CC1)C(=S)NC(=O)C1CC1,i,i,i,i,i,i,nt,nt,
Cc1cc(C(F)(F)F)c2c(C)nn(-c3ccccc3)c2n1,i,i,i,i,i,i,nt,nt,
CC(C)(C)c1nc(-c2ccccc2)nc2c1OCCC2,i,i,i,i,i,i,nt,nt,
O=C(Cc1cn(Cc2cccc(Cl)c2)c2ccccc12)N1CCCCCC1,i,i,i,i,i,i,nt,nt,
OCC[C@H]1NCc2cc(CO)cc(-c3ccccc3)c21,i,nt,nt,nt,nt,nt,nt,nt,
Nn1c(SCc2ccccn2)nncc1=O,i,i,i,i,i,i,nt,nt,
Oc1c(Br)cc(Br)cc1/C=N/n1c(-c2ccccc2)n[nH]c1=S,i,66.0,i,i,i,79.7,49.5,88.1,
